High-throughput results: PubChem BioAssay, National Center for Advancing Translational Sciences (NCATS)
This excerpt belongs to a sample that is enriched for hits.
Pf Dd2 growth: Plasmodium falciparum Dd2 growth inhibition. P. falciparum Dd2 growth, SYBR Green, 72 h. Potency, µM (titrated, usually from 28.9 µM), usual class: inhibitors. 120,000 compounds, 4.3% hits. AID 1347417; active = well fitted inhibition curve with a large enough effect; note: nearly all actives have a fitted effect of over 65% in size
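Infected erythrocytes (Dd2, 0.3% parasitemia, 2.5% hematocrit final) are added to compound in RPMI-1640/Albumax II medium, grown 72 h at 37C in low oxygen, then lysed with saponin/Triton-X containing SYBR Green and read by fluorescence.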
Numbers stand for hits; - = inactive; [ ] = dose if it differs, or a comment.

SMILES | Pf Dd2 growth
CCCCCn1c(=O)[nH]c2cc(C(=O)N3CCN(c4ccccc4)CC3)ccc2c1=O | -
CC(=O)N1CCN(Cc2nc3c(n2Cc2ccccc2)C(=O)N(Cc2ccccc2C#N)CCN3)CC1 | -
O=C(c1cc2ccc3cccnc3c2[nH]1)N1CCN(c2cccc(C(F)(F)F)c2)CC1 | -
CC(=O)N1CCc2cc(Br)cc(S(=O)(=O)N3CCN(c4cccc(C(F)(F)F)c4)CC3)c21 | 10µM
Cc1ccsc1C(=O)N1CCC2(CC1)NC(=O)N(c1cccc(F)c1)N2 | -
CCC(=O)N1CCc2cc(Br)cc(S(=O)(=O)CCC(=O)N3CCN(c4cc(C)ccc4C)CC3)c21 | -
Cc1noc(-c2cn(C3CCN(C(=O)C4(c5ccccc5)CC4)CC3)nn2)n1 | -
CCOc1ccc(S(=O)(=O)c2cn(Cc3cc(C)ccc3C)c3ccc(OCC)cc3c2=O)cc1 | 10µM
CCN(CC)[C@H]1[C@@H]2OC[C@@H](O2)[C@@H](NC(=O)Nc2cccc(OC)c2)[C@@H]1O | -
COc1ccc(-c2cnc([C@@H]3COCCN3Cc3ccccc3)[nH]2)cc1 | 10µM
O=C(C1CC1)N(C1CCOCC1)C1CCN(S(=O)(=O)c2ccc(F)c(Cl)c2)CC1 | 10µM
CS(=O)(=O)N(C1CCOCC1)C1CNC1 | -
Cc1cccc(N(C)C(=O)C(Cc2ccccc2)NS(=O)(=O)c2cccc3nsnc23)c1 (stereo not given) | -
O=C(Nc1ccccc1)Nc1ccc([C@@H](O)[C@H]2COCC(=O)N2Cc2cccnc2)cc1 | -
O=C1c2c(nc(COc3ccccc3)n2Cc2ccccc2)NCCN1CCOc1ccccc1 | -
CN(C)C[C@@H]1CN(c2ncccn2)C[C@H]1NC(=O)c1cnco1 | -
O=C(NCc1ccncc1)c1cn(C2CN(C(=O)Nc3ccc4c(c3)OCCO4)C2)nn1 | -
CCCNC(=O)N(C1CCOCC1)C1CCN(Cc2cccnc2)CC1 | -
CNC(=O)c1cccc(-c2cnc(Nc3cccc(C(F)(F)F)c3)c3c2CCO3)c1 | -
O=C(COc1ccc(F)cc1)N1CCC2(CC1)NC(=O)N(c1ccc(F)cc1)N2 | -
Cc1onc(-c2cnn(C)c2NCCc2ccccc2)c1C(=O)NCc1ccccc1 | -
O=C(Nc1ccccc1)c1cnc2n1CCN(Cc1cccc(O)c1)CC2 | -
COc1cc(=O)n2c(c1C(=O)Nc1ccc(C)cc1F)CCCC2 | -
CCOC(=O)N1CCc2c(sc(NCc3cccc(F)c3)c2C(=O)Nc2ccc(OC)cc2OC)C1 | 4µM
Cn1c(CN2CCOC[C@H]2c2ncc(-c3ccc(Cl)s3)[nH]2)nc2ccccc21 | 11.2µM
SMILES | Pf Dd2 growth
O=C(c1ccc(F)cc1)N1CCC(OC2CCN(Cc3ccccc3)CC2)CC1 | 11µM
CCC(C)NC(=O)C(NC(=O)c1ccc(F)cc1)C1CCN(C(=O)c2cccc(F)c2)CC1 (stereo not given) | -
CN(C)C1CCN(Cc2cc3cc4c(cc3nc2-c2ccc(Cl)cc2)OCO4)C1 (stereo not given) | 11.2µM
COc1ccc(CN2CCn3c(nnc3-c3ccncc3)C2)cc1 | -
O=C(N[C@H](C1CCNCC1)C1CC(O)C1)c1cccc(=O)[nH]1 (stereo not given in full) | -
COc1ccc(-c2noc(-c3nc(-c4cc(OC)c(OC)c(OC)c4)no3)n2)cc1OC | -
Cc1ccc(C(=O)N(Cc2ccco2)Cc2sccc2C)cc1 | -
CCC(=O)C1=C(c2ccc(F)cc2)N(C(=O)CC)n2c(nnc2C2CCCCC2)S1 | 3.2µM
Cc1nc(N2CCC(NC(=O)c3ccco3)CC2)cc(C(F)(F)F)n1 | -
CC(C)CC(=O)N1CCN(C(=O)N2CC3CC(C2)[C@H]2CCCC(=O)N2C3)CC1 (stereo not given in full) | -
CCc1ccccc1Nc1nn2c(=O)c3ccc(C(=O)NCCCOC(C)C)cc3nc2s1 | 11.2µM
CCN1CCN(CCCNC(=O)c2cnn(-c3ccccc3)c2C2CCN(C(=O)OC(C)(C)C)CC2)CC1 | -
CCN(CC)C(=O)c1csc(N2CCN(c3cccc(Cl)c3)CC2)n1 | -
CCC1CN(Cc2cn(-c3ccccc3C)nc2-c2ccc(OC)c(F)c2)CCO1 (stereo not given) | 11µM
O=C(Nc1ccccc1)N1CCCCC1c1nc(-c2cnccn2)n[nH]1 (stereo not given) | -
Cc1cccc(C(=O)N2CCOc3ccc(CCC(N)=O)cc3C2)c1 | -
CCOC(=O)c1c(NC(=O)c2ccc(C)cc2)sc2c1CCCCC2 | -
N#Cc1cccc(C(=O)N2CCCCCCNC(=O)[C@@H]3C[C@@H](c4nc(-c5cccnc5)no4)C[C@@H]32)c1 | -
O=C(NC1CC1)c1ccc(CC2CCN(C(=O)c3ccc4ccccc4n3)CC2)cc1 | 2µM
COc1cccc(-c2cc(C3CCN(C(=O)Nc4ccccc4OC)CC3)[nH]n2)c1 | -
CCC(=O)Nc1ccccc1-c1nc2ccccc2n(C(CC)C(=O)Nc2cccc(Cl)c2)c1=O (stereo not given) | -
CN(C)c1ccc(C(=O)NC2CCN(c3cc(-c4cccs4)[nH]n3)CC2)cc1 | -
COCc1cc(=O)n(CC(=O)NCc2ccc(F)cc2)c(N2CCOCC2)n1 | -
COc1cccc(CC(=O)N2CCC(c3n[nH]c(=O)n3Cc3ccc(F)cc3)CC2)c1 | -
O=C1CCN(Cc2ccncc2)CCCC(c2nc(-c3cnccn3)no2)CCN1 (stereo not given) | -
SMILES | Pf Dd2 growth
Cc1ccc(-c2cc(N3CCCN(C(=O)c4ccc(N(C)C)cc4)CC3)n[nH]2)cc1C | -
CC(C)OCCCNc1nc2c([S+](=O)([O-])c3ccc(Cl)cc3)nnn2c2ccccc12 | -
CCN(CC)C(=O)[C@@H]1CCC[C@@H](NC(=O)Nc2c(C)noc2C)CN(C)C(=O)C1 | -
Cc1nn(-c2ccc(C(F)(F)F)cc2)c(C)c1[C@@H]1C=C[C@@H](NC(=O)C2CCCCC2)C1 | -
CCOc1ccccc1CN1CCC2(CCN(Cc3ccsc3)CC2)Oc2ccccc21 | 10µM
COCCNC(=O)c1ccc(-n2c(-c3ccccc3)cc3c2CCC(C)C3)cc1 (stereo not given) | -
OC(c1nc(Nc2ccc(Cl)c(C(F)(F)F)c2)n[nH]1)C1CC1 (stereo not given) | -
Cc1cnc(-c2ccncc2)n1CCNC(=O)CCC1CCCC1 | -
CNC(=O)c1cccc(-c2cnc(Nc3ccc(F)c(Cl)c3)c3c2CCO3)c1 | 11.2µM
CC(C)(C)CC(=O)Nc1nc2c(s1)C[C@@H]1[C@](C)(CO)[C@H](O)CC[C@@]1(C)[C@@H]2CC(=O)NCCN1CCOCC1 | -
CC(=O)c1ccc(C(=O)N(Cc2cccnc2)c2nc3c(Cl)cccc3s2)cc1 | -
CNC(=O)c1ccc(CSc2nc3cccnc3n2Cc2cccc(F)c2)cc1 | -
COc1ccccc1N1CCN(C(=O)CN2C(=O)NC3(CCC(C)CC3)C2=O)CC1 (stereo not given) | -
Cc1nn(Cc2ccccc2)c(C)c1[C@@H]1C=C[C@@H](NC(=O)CCC(=O)O)C1 | -
CCS(=O)(=O)Nc1ccc(C2(C(=O)Nc3cccc(F)c3C)CCCCC2)cc1 | 11µM
CCCN(CC1CCOC1)S(=O)(=O)c1cc(F)cc(F)c1 (stereo not given) | -[5.79 µM]
CC(=O)c1ccc(NC(=O)c2nc(-c3ccccc3)n(-c3ccc(Cl)cc3)n2)cc1 | -
CN1CCN([C@H]2CCN(CCCc3ccccc3)C[C@H]2CCC(=O)O)CC1 | -
CCc1nc(-c2ccc(OC3CCN(C(=O)c4sc(C)nc4C)C3)cc2)no1 (stereo not given) | -[5.79 µM]
